Results as given in PubChem BioAssay (NCATS).
Inconclusive results are not listed. Activity calls are given as the source filed them. Unless noted, the call rests on the fitted dose curve; in most records, active means well fitted curve in the direction sought with a large enough effect; inconclusive means small, poorly fitted or top-dose-only effect, or another doubt; inactive means no such curve, though single readings can be large; an effect the other way counts as inactive or inconclusive.

What was measured:
[1] = NS1 protein of Zika virus - qHTS assay to identify small molecule inhibitors in human HEK 293 cells (AID 1347053); conditions: HEK293 ZIKV MR766 infection, NS1 TR-FRET, 24 h; series mostly up to 46.1 µM;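 further: plate controls were infected untreated cells for no effect and uninfected cells for full effect; nearly all actives have a fitted effect of over 55% in size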
Method in brief: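 Compound-treated (1 h pre-infection) HEK 293 cells infected with ZIKV MR766, MOI = 0.5; after 24 h at 37 C, NS1 read by TR-FRET; data normalized to uninfected and infected controls.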

[2] = target: T1, Tyrosine-protein phosphatase non-receptor type substrate 1 (Homo sapiens) + Leukocyte surface antigen CD47 (Homo sapiens) (UniProt P78324+Q08722); test: CD47-SIRPalpha protein protein interaction - LANCE assay qHTS validation (AID 1347057; active means well fitted curve in the direction sought with a large enough effect in the signal ratio, with a control signal flat, not every such curve was filed as active; the % refers to the signal ratio; further: 0% is about no effect); conditions: Recombinant CD47-His / biotin-SIRPalpha, TR-FRET ratio; series mostly up to 38.3 µM
Method in brief: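 Inhibition of soluble CD47/SIRPalpha ectodomain association by titrated compounds, measured as 665/615 nm time-resolved FRET ratio after sequential 30 min room-temperature incubations.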

[3] = target: T1, Tyrosine-protein phosphatase non-receptor type substrate 1 (Homo sapiens) + Leukocyte surface antigen CD47 (Homo sapiens); test: CD47-SIRPalpha protein protein interaction - Alpha assay qHTS validation (AID 1347059); conditions: AlphaScreen CD47-His/biotin-SIRPalpha binding, LOPAC; series mostly up to 38.3 µM;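 further: bead proximity luminescence from CD47 binding SIRPalpha after compound preincubation with SIRPalpha; on the % scale 0 is the no-effect control and ±100 the full control effect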
Method in brief: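 In PBS (pH 7.4) with 0.05% IGEPAL CA-630, compound is preincubated with biotin-Avi-SIRPalpha ectodomain before His-CD47 ectodomain and affinity beads are added. Light-protected room-temperature incubations; AlphaScreen readout.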

[4] = target: Parathyroid hormone/parathyroid hormone-related peptide receptor (Homo sapiens) (UniProt Q03431); test: qHTS for PTHR1 Agonists: Optimization Screen against the NCGC LOPAC library (AID 1347079); conditions: HEK293 GP2 PTHR1 GloSensor cAMP luminescence, 1 h; series mostly up to 57.1 µM;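 further: GloSensor cAMP luminescence in HEK-293 GP2 cells expressing human PTHR1 with IBMX; 0% is about no effect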
Method in brief: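 Signal increase flags agonism. GP2 cells, derived from HEK-293, express human PTHR1 and a GloSensor cAMP construct.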

[5] = target: T1, Tyrosine-protein phosphatase non-receptor type substrate 1 (Homo sapiens) + Leukocyte surface antigen CD47 (Homo sapiens); test: CD47-SIRPalpha protein protein interaction - HTRF assay qHTS validation (AID 1347058; active means well fitted curve in the direction sought with a large enough effect in the signal ratio, not every such curve was filed as active; the % refers to the signal ratio; further: 0% is about no effect); conditions: TR-FRET HTRF CD47-His / biotin-SIRPalpha binding, ratio 665/615; series mostly up to 38.3 µM
Method in brief: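 Soluble extracellular domains (6His-CD47, Avi-tag-biotinylated SIRPalpha) in PBS pH 7.4 with 0.05% IGEPAL CA-630. Compounds were preincubated 30 min at RT with CD47 and anti-His-Eu, then SIRPalpha and SAV-XL665 were added. TR-FRET 665/615 ratio.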

[6] = qHTS of pediatric cancer cell lines to identify multiple opportunities for drug repurposing: Primary screen for TC32 cells (AID 1347089); conditions: TC32 Ewing sarcoma viability, CellTiter-Glo luminescence, 48 h; series mostly up to 45.8 µM; further: on the % scale 0 is the no-effect control and ±100 the full control effect; nearly all actives have a fitted effect of over 60% in size
Method in brief: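 Luminescent CellTiter-Glo read-out of metabolically active TC32 cells after 48 h compound exposure. Primary: MIPE 11-point, 0.78 nM–46 µM; NPC 8-point, 0.59 nM–46 µM. Confirmatory: 11-point dilutions.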

[7] = qHTS of pediatric cancer cell lines to identify multiple opportunities for drug repurposing: Primary screen for SJ-GBM2 cells (AID 1347091); conditions: SJ-GBM2 viability, CellTiter-Glo luminescence, 48 h; series mostly up to 46 µM;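 further: plate controls were DMSO neutral control for no effect and bortezomib for full effect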
Method in brief: (§1)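 Eight- or eleven-point concentration series, 48 h treatment at 37 degrees C in growth media; readout CellTiter-Glo luminescence. Potency and efficacy were taken from the concentration-response curves.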

[8] = qHTS of pediatric cancer cell lines to identify multiple opportunities for drug repurposing: Primary screen for A673 cells (AID 1347092); conditions: A673 Ewing sarcoma viability, CellTiter-Glo ATP luminescence, 48 h; series mostly up to 46 µM; further: on the % scale 0 is the no-effect control and ±100 the full control effect; nearly all actives have a fitted effect of over 45% in size
Method in brief: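 A673 cells (500-1,000 cells/well in growth media) were pre-incubated 5 h at 37 degrees C, then exposed to compounds for 48 h. Viability was read as CellTiter-Glo luminescence; concentration-response curves came directly from the primary screen.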

[9] = qHTS of pediatric cancer cell lines to identify multiple opportunities for drug repurposing: Primary screen for SK-N-MC cells (AID 1347093); conditions: SK-N-MC viability, CellTiter-Glo luminescence, 48 h; series mostly up to 46 µM;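 further: plate controls were DMSO neutral control for no effect and bortezomib for full effect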
Method in brief: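 Metabolically active cells were quantified by ATP-dependent luminescence (CellTiter-Glo, 15 min at room temperature) following 48 h treatment. Cells had been plated at 500-1,000 per well and settled for 5 h beforehand.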

[10] = qHTS of pediatric cancer cell lines to identify multiple opportunities for drug repurposing: Primary screen for BT-37 cells (AID 1347094); conditions: BT-37 viability, CellTiter-Glo luminescence, 48 h; series mostly up to 57.3 µM;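 further: plate controls were DMSO for no effect and bortezomib for full effect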
Method in brief: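 Quantitative HTS format: each compound titrated (MIPE 11 points from 0.78 nM, NPC 8 points from 0.59 nM) onto cells plated 5 hours earlier. After 48 h at 37 degrees C, CellTiter-Glo luminescence was recorded.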

[11] = qHTS of pediatric cancer cell lines to identify multiple opportunities for drug repurposing: Primary screen for DAOY cells (AID 1347090); conditions: DAOY medulloblastoma viability, CellTiter-Glo luminescence, 48 h; series mostly up to 46 µM;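 further: plate controls were DMSO for no effect and bortezomib for full effect; nearly all actives have a fitted effect of over 55% in size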
Method in brief: as §1

T1 sequence (P78324 whole entry, looked up, the tested form may be a part): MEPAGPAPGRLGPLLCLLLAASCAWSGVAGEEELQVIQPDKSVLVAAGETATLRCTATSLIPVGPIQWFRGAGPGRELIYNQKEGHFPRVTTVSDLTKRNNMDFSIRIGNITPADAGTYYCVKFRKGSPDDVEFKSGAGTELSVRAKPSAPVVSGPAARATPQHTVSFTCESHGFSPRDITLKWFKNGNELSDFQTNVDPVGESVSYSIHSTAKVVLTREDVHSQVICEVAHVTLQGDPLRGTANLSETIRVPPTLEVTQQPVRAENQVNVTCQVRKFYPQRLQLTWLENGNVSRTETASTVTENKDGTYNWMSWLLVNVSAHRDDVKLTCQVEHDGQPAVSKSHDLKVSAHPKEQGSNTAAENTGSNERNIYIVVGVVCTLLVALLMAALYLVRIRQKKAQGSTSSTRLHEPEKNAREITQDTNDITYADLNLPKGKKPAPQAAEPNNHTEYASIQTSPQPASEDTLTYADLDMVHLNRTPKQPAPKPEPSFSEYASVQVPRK
T1 sequence (Q08722 whole entry, looked up, the tested form may be a part): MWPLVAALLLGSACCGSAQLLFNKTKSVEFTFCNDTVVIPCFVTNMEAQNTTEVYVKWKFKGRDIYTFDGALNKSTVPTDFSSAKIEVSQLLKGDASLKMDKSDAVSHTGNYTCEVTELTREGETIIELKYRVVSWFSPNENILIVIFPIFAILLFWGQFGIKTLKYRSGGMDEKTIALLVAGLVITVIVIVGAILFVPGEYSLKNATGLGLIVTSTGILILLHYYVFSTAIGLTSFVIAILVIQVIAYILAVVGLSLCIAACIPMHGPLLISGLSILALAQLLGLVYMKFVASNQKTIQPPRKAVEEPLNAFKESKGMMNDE
Sequence of Parathyroid hormone/parathyroid hormone-related peptide receptor (Homo sapiens) (Q03431 whole entry, looked up): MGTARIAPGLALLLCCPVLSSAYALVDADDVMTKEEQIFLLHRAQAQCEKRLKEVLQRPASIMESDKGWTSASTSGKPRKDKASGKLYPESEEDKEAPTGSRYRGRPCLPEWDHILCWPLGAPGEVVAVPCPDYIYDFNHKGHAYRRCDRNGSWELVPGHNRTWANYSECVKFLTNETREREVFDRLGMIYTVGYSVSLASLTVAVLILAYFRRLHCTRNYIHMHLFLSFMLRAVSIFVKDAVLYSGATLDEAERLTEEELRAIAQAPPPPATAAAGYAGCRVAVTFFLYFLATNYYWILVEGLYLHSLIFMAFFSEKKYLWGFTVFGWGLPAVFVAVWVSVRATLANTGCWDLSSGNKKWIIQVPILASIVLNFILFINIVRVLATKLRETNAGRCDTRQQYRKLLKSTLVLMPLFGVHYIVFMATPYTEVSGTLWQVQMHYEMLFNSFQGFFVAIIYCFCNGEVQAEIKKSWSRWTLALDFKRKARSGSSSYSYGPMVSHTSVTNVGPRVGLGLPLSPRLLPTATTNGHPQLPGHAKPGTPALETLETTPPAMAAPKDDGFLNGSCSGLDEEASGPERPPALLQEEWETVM

COc1ccc(-c2cc(=O)c3c(O)c(OC)c(OC)cc3o2)cc1O
inactive: Potency [1] | Potency [2] | Potency [3]

CCCCN(CC)c1nc(C)nc2c1c(C)cn2-c1c(C)cc(C)cc1C
inactive: Potency [1] | Potency [2] | Potency [3]

O=C(c1ccc(Cl)cc1)N1CCN(c2ccc([N+](=O)[O-])c3ncccc23)CC1
inactive: Potency [1] | Potency [2] | Potency [3] | Potency [4]

O=C(CCc1ccncc1)NNC(=O)N1Cc2ccccc2Oc2ccc(Cl)cc21
inactive: Potency [1] | Potency [2] | outcome [5] | Potency [3]

Nc1nc(OCC2CCCCC2)c2[nH]cnc2n1
inactive: Potency [1] | Potency [2] | outcome [5] | Potency [3]

COCCOc1cc2ncnc(Cl)c2cc1OCCOC
inactive: Potency [1] | Potency [2] | outcome [5] | Potency [3]

N[C@H](CCCP(=O)(O)O)C(=O)O
inactive: Potency [1] | Potency [2] | Potency [3]

O=C(Nc1ccc2[nH]ncc2c1)C1CCC1
inactive: Potency [1] | Potency [2] | outcome [5] | Potency [3]

CC(C)(NS(=O)(=O)c1ccc(Oc2ccc(F)cc2)cc1)C(=O)NO
inactive: Potency [1] | Potency [2] | outcome [5] | Potency [3]

COCCOc1cc2nc[nH]c(=O)c2cc1OCCOC
inactive: Potency [1] | outcome [5]

S=C(S)OC1CC2CC1C1CCCC21 (configuration not stated)
inactive: Potency [1] | Potency [2] | outcome [5] | Potency [3] | Potency [4]

Fc1ccc2[nH]c(CN3CCN(c4ccccn4)CC3)cc2c1
inactive: Potency [1] | Potency [2] | outcome [5]

O=C1NCc2c1c1c3ccccc3[nH]c1c1[nH]c3ccccc3c21
inactive: Potency [1] | Potency [2] | outcome [5] | Potency [3]

O=C(Nc1ccc2c(c1)CCN(Cc1ncn[nH]1)C2)c1ccccc1-c1ccc(C(F)(F)F)cc1
inactive: Potency [1] | Potency [2] | outcome [5] | Potency [3]

CO[C@H]1O[C@@H]2O[C@]3(C)CC[C@@H]4[C@@H](C)CC[C@H]([C@H]1C)[C@]24OO3
inactive: Potency [1] | Potency [2] | outcome [5] | Potency [3]

Cc1cn([C@H]2CC(N=[N+]=[N-])[C@@H](CO)O2)c(=O)[nH]c1=O (some centres not stated)
inactive: Potency [1] | Potency [2]

CN[C@H](CC(C)C)C(=O)N[C@H]1C(=O)N[C@@H](CC(N)=O)C(=O)N[C@H]2C(=O)N[C@H]3C(=O)N[C@H](C(=O)N[C@H](C(=O)O)c4cc(O)cc(O)c4-c4cc3ccc4O)[C@H](O)c3ccc(c(Cl)c3)Oc3cc2cc(c3O[C@@H]2O[C@H](CO)[C@@H](O)[C@H](O)[C@H]2O[C@H]2C[C@](C)(N)[C@H](O)[C@H](C)O2)Oc2ccc(cc2Cl)[C@H]1O
inactive: Potency [1] | Potency [2] | outcome [5] | Potency [3]

CCOC(=O)C1=C(C)NC(C)=C(C(=O)OCC)C1c1c(F)c(F)c(F)c(F)c1F
inactive: Potency [1] | Potency [2] | outcome [5] | Potency [3]

COc1ccccc1CN[C@@H]1CCCN[C@@H]1c1ccccc1
inactive: Potency [1] | Potency [2] | outcome [5] | Potency [3]

O=C(NOCC1CC1)c1cc(Br)c(F)c(F)c1Nc1ccc(I)cc1Cl
inactive: Potency [1] | Potency [2] | Potency [3]

CN=c1nc(-c2ccccc2)n(-c2ccccc2)s1
inactive: Potency [1] | Potency [2] | outcome [5] | Potency [3] | Potency [4]

CCNc1nc2c(ncn2[C@H]2C[C@H](O)[C@@H](CO)O2)c(=O)[nH]1
inactive: Potency [1] | Potency [2] | outcome [5]

CCNC(=O)[C@H]1O[C@@H](n2cnc3c(N)nc(NCCc4ccc(CCC(=O)O)cc4)nc32)[C@H](O)C1O (some centres not stated)
inactive: Potency [1] | Potency [2] | outcome [5] | Potency [3]

S=c1[nH]c(-c2ccccc2)cn1-c1ccccc1
inactive: Potency [1] | Potency [2] | outcome [5] | Potency [3]

CNCC[C@H](Oc1ccc(C(F)(F)F)cc1)c1ccccc1
inactive: Potency [1] | Potency [4]

C[N+]1(C)C2CC(OC(=O)[C@H](CO)c3ccccc3)CC1C1OC12 (some centres not stated)
inactive: Potency [1] | outcome [5] | Potency [3] | Potency [4]

O=C(Nc1ccc(C(=O)O)c(O)c1)c1ccccc1
inactive: Potency [1] | Potency [6] | Potency [7] | Potency [8] | Potency [9] | Potency [10]

CC(=O)c1ccc(OCC(=O)N2CCCCC2)cc1
inactive: Potency [1] | Potency [6] | Potency [7] | Potency [8] | Potency [9] | Potency [10]

O=C(O)Cc1cccc(-c2cc(CCCCCCc3ccc(O[C@H]4O[C@H](CO)[C@@H](O)[C@H](O)[C@@H]4O)c(-c4cccc(CC(=O)O)c4)c3)ccc2O[C@H]2O[C@H](CO)[C@@H](O)[C@H](O)[C@@H]2O)c1
inactive: activity change, negative = inhibition [1] -8.2% [at 0.593 µM] | activity change, negative = cytotoxic [6] 14.4% [at 0.594 µM] | activity change, negative = cytotoxic [11] 1% [at 0.597 µM] | activity change, negative = cytotoxic [7] 18.6% [at 0.597 µM] | activity change, negative = cytotoxic [8] 10.8% [at 0.597 µM] | activity change, negative = cytotoxic [10] 12.8% [at 0.745 µM]
